Several values for one entry are separate records, joined by “and”; a condition that tells them apart may be missing. Equal values may be shown once. About 79,000 compounds went through this panel and 15% of them were active in at least one assay; those are over-represented in the sample as a whole. More than one record can exist for a structure, and the calls need not agree. Activity calls are given as the source filed them. Cut-off read from the data, not from the text of the source: active = growth inhibition above about 70%; inactive = the rest.
Assays:
[1] = NCI Yeast Anticancer Drug Screen. Data for the rad50 strain (AID 155);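 note: 0% = growth of vehicle-only cultures of the same strain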; settings: S. cerevisiae rad50 strain growth inhibition, stronger effect = higher value
Method in brief: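 Yeast carrying a defined DNA repair defect were exposed to test compounds, and growth was compared with vehicle-treated controls to give percent inhibition.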

[2] = NCI Yeast Anticancer Drug Screen. Data for the mec2-1 strain (AID 157); settings: S. cerevisiae mec2-1 strain, stronger effect = higher value
Method in brief: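 Test agents were screened against the mec2-1 yeast strain, with defined DNA repair or cell cycle alteration. Growth was scored as inhibition against vehicle-only controls.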

[3] = NCI Yeast Anticancer Drug Screen. Data for the sgs1 mgt1 strain (AID 161);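 note: 0% = growth of cultures given vehicle only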; settings: S. cerevisiae sgs1 mgt1 strain, stronger effect = higher value
Method in brief: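 Inhibition of yeast growth, normalised to vehicle-treated controls, is reported for a strain bearing genetic alterations in DNA damage repair.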

[4] = NCI Yeast Anticancer Drug Screen. Data for the cln2 rad14 strain (AID 165);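 note: 0% = growth equal to vehicle treated cultures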; settings: S. cerevisiae cln2 rad14 strain, stronger effect = higher value
Method in brief: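 Growth of compound-exposed yeast (cln2 rad14 genotype) measured and expressed as inhibition relative to vehicle.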

[5] = NCI Yeast Anticancer Drug Screen. Data for the bub3 strain (AID 167); settings: S. cerevisiae bub3 mutant strain, stronger effect = higher value
Method in brief: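 Compounds were applied to a genetically altered yeast strain carrying a cell-cycle control defect. Growth inhibition was scored against vehicle-treated controls.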

[6] = NCI Yeast Anticancer Drug Screen. Data for the mlh1 rad18 strain (AID 175); settings: S. cerevisiae mlh1 rad18 strain growth inhibition, stronger effect = higher value
Method in brief: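 In this whole-cell yeast screen, a strain with altered DNA damage repair is challenged with compound, and its growth is measured against matched vehicle-treated controls.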

[7] = at 5.0 µM (retest, dose inferred, filed as 0.5)
[8] = at 50.0 µM (retest, dose inferred, filed as 5.0)

Structure (SMILES): CC(=O)OC(c1ccccc1)c1ccc(Cl)cc1 (stereo unspecified)
- growth inhibition [1, 7]: 3% (inactive)
- growth inhibition [1, 8]: 0% (inactive)
- growth inhibition ([1]; at 50.0 µM): -11% (inactive)
- growth inhibition [2, 7]: 7% (inactive)
- growth inhibition [2, 8]: 6% (inactive)
- growth inhibition ([2]; at 50.0 µM): 42.2% (inactive)
- growth inhibition [3, 7]: 4% (inactive)
- growth inhibition [3, 8]: 8% (inactive)
- growth inhibition ([3]; at 50.0 µM): -0.4% (inactive)
- growth inhibition [4, 7]: 4% (inactive)
- growth inhibition [4, 8]: -14% (inactive)
- growth inhibition ([4]; at 50.0 µM): -1.9% (inactive)
- growth inhibition [5, 7]: 6% (inactive)
- growth inhibition [5, 8]: 8% (inactive)
- growth inhibition ([5]; at 50.0 µM): -5.65% (inactive)
- growth inhibition [6, 7]: 1% (inactive)
- growth inhibition [6, 8]: -1% (inactive)
- growth inhibition ([6]; at 50.0 µM): 2.9% (inactive)

Structure (SMILES): CCN(CC)C(=S)Sc1nc2ccccc2s1
- growth inhibition [1, 7]: -3% (inactive)
- growth inhibition [1, 8]: 88% (active)
- growth inhibition ([1]; at 50.0 µM): 34.2% (inactive)
- growth inhibition [2, 7]: -2% (inactive)
- growth inhibition [2, 8]: 87% (active)
- growth inhibition ([2]; at 50.0 µM): -12.1% (inactive)
- growth inhibition [3, 7]: 0% (inactive)
- growth inhibition [3, 8]: 95% (active)
- growth inhibition ([3]; at 50.0 µM): 16.7% (inactive)
- growth inhibition [4, 7]: -7% (inactive)
- growth inhibition [4, 8]: 13% (inactive)
- growth inhibition ([4]; at 50.0 µM): -54.5% (inactive)
- growth inhibition [5, 7]: 24% (inactive)
- growth inhibition [5, 8]: 91% (active)
- growth inhibition ([5]; at 50.0 µM): 68.1% (inactive)
- growth inhibition [6, 7]: 5% (inactive)
- growth inhibition [6, 8]: 63% (inactive)
- growth inhibition ([6]; at 50.0 µM): 18.4% (inactive)

Structure (SMILES): O=S(=O)(O)c1ccc(-c2c3nc(c(-c4ccc(S(=O)(=O)O)cc4)c4ccc([nH]4)c(-c4ccc(S(=O)(=O)O)cc4)c4nc(c(-c5ccc(S(=O)(=O)O)cc5)c5ccc2[nH]5)C=C4)C=C3)cc1
- growth inhibition [1, 7]: 61% (inactive) and 82% (active)
- growth inhibition [1, 8]: 94% (active) and 91% (active)
- growth inhibition ([1]; at 50.0 µM): 92.8% (active) and 94.3% (active)
- growth inhibition [2, 7]: 72% (active) and 96% (active)
- growth inhibition [2, 8]: 97% (active) and 95% (active)
- growth inhibition ([2]; at 50.0 µM): 96.8% (active) and 87.5% (active)
- growth inhibition [3, 7]: 74% (active) and 68% (inactive)
- growth inhibition [3, 8]: 29% (inactive) and 51% (inactive)
- growth inhibition ([3]; at 50.0 µM): 94.8% (active) and 91.8% (active)
- growth inhibition [4, 7]: 32% (inactive) and 40% (inactive)
- growth inhibition [4, 8]: 80% (active) and 67% (inactive)
- growth inhibition ([4]; at 50.0 µM): 91.8% (active) and 91.4% (active)
- growth inhibition [5, 7]: 51% (inactive) and 64% (inactive)
- growth inhibition [5, 8]: 92% (active) and 83% (active)
- growth inhibition ([5]; at 50.0 µM): 93.6% (active) and 92.8% (active)
- growth inhibition [6, 7]: 74% (active) and 93% (active)
- growth inhibition [6, 8]: 92% (active) and 93% (active)
- growth inhibition ([6]; at 50.0 µM): 96% (active) and 91.2% (active)

Structure (SMILES): CCc1[nH]c(=O)nc(N)c1-c1ccc(N2CCCCC2)c([N+](=O)[O-])c1
- growth inhibition [1, 7]: -11% (inactive)
- growth inhibition [1, 8]: -25% (inactive)
- growth inhibition ([1]; at 50.0 µM): 89.8% (active)
- growth inhibition [2, 7]: -23% (inactive)
- growth inhibition [2, 8]: 1% (inactive)
- growth inhibition ([2]; at 50.0 µM): 86.8% (active)
- growth inhibition [3, 7]: 0% (inactive)
- growth inhibition [3, 8]: -6% (inactive)
- growth inhibition ([3]; at 50.0 µM): 90.8% (active)
- growth inhibition [4, 7]: -31% (inactive)
- growth inhibition [4, 8]: -25% (inactive)
- growth inhibition ([4]; at 50.0 µM): 70.8% (active)
- growth inhibition [5, 7]: -25% (inactive)
- growth inhibition [5, 8]: -32% (inactive)
- growth inhibition ([5]; at 50.0 µM): 71.4% (active)
- growth inhibition [6, 7]: -22% (inactive)
- growth inhibition [6, 8]: -12% (inactive)
- growth inhibition ([6]; at 50.0 µM): 90.8% (active)

Structure (SMILES): O=[N+]([O-])c1cc2c(cc1S(=O)(=O)O)C1C(C3C2C2(Cl)C(Cl)=C(Cl)C3(Cl)C2(Cl)Cl)C2(Cl)C(Cl)=C(Cl)C1(Cl)C2(Cl)Cl (stereo unspecified)
- growth inhibition [1, 7]: -3% (inactive)
- growth inhibition [1, 8]: 10% (inactive)
- growth inhibition ([1]; at 50.0 µM): 66.2% (inactive)
- growth inhibition [2, 7]: -10% (inactive)
- growth inhibition [2, 8]: 26% (inactive)
- growth inhibition ([2]; at 50.0 µM): 69.9% (inactive)
- growth inhibition [3, 7]: 22% (inactive)
- growth inhibition [3, 8]: 41% (inactive)
- growth inhibition ([3]; at 50.0 µM): 72.5% (active)
- growth inhibition [4, 7]: 34% (inactive)
- growth inhibition [4, 8]: 41% (inactive)
- growth inhibition ([4]; at 50.0 µM): 54.2% (inactive)
- growth inhibition [5, 7]: -1% (inactive)
- growth inhibition [5, 8]: 44% (inactive)
- growth inhibition ([5]; at 50.0 µM): 71.2% (active)
- growth inhibition [6, 7]: 8% (inactive)
- growth inhibition [6, 8]: 57% (inactive)
- growth inhibition ([6]; at 50.0 µM): 67.3% (inactive)

Structure (SMILES): CC1(C)CC(=O)C2=C(C1)OC1=C(CC(C)(C)CC1=O)C2c1ccccc1Cl (stereo unspecified)
- growth inhibition [1, 7]: 19% (inactive)
- growth inhibition [1, 8]: 16% (inactive)
- growth inhibition ([1]; at 50.0 µM): -5.65% (inactive)
- growth inhibition [2, 7]: 12% (inactive)
- growth inhibition [2, 8]: 13% (inactive)
- growth inhibition ([2]; at 50.0 µM): -7.45% (inactive)
- growth inhibition [3, 7]: 8% (inactive)
- growth inhibition [3, 8]: 10% (inactive)
- growth inhibition ([3]; at 50.0 µM): -1.9% (inactive)
- growth inhibition [4, 7]: 37% (inactive)
- growth inhibition [4, 8]: 33% (inactive)
- growth inhibition ([4]; at 50.0 µM): 5.45% (inactive)
- growth inhibition [5, 7]: -11% (inactive)
- growth inhibition [5, 8]: -10% (inactive)
- growth inhibition ([5]; at 50.0 µM): 13.2% (inactive)
- growth inhibition [6, 7]: 17% (inactive)
- growth inhibition [6, 8]: 17% (inactive)
- growth inhibition ([6]; at 50.0 µM): -15.2% (inactive)

Structure (SMILES): O=C1c2cccc(O)c2C(=O)c2cccc(O)c21
- growth inhibition [1, 7]: 6% (inactive)
- growth inhibition [1, 8]: 17% (inactive)
- growth inhibition ([1]; at 50.0 µM): 20.7% (inactive) and 33.4% (inactive)
- growth inhibition [2, 7]: 9% (inactive)
- growth inhibition [2, 8]: 17% (inactive)
- growth inhibition ([2]; at 50.0 µM): 12.1% (inactive) and 22.7% (inactive)
- growth inhibition [3, 7]: 0% (inactive)
- growth inhibition [3, 8]: 7% (inactive)
- growth inhibition ([3]; at 50.0 µM): 18.1% (inactive) and 82.8% (active)
- growth inhibition [4, 7]: 4% (inactive)
- growth inhibition [4, 8]: 24% (inactive)
- growth inhibition ([4]; at 50.0 µM): 12.4% (inactive) and -23.5% (inactive)
- growth inhibition [5, 7]: 4% (inactive)
- growth inhibition [5, 8]: 1% (inactive)
- growth inhibition ([5]; at 50.0 µM): 6% (inactive) and 30.1% (inactive)
- growth inhibition [6, 7]: 7% (inactive)
- growth inhibition [6, 8]: 39% (inactive)
- growth inhibition ([6]; at 50.0 µM): 6.5% (inactive) and 76.8% (active)
